# Screening results (PubChem BioAssay)
# Lassa entry inh: blocks Lassa virus binding to or entry into cells | Lassa virus pseudotype entry inhibition, cell reporter | Potency, µM (highest dose often 37.9 µM), for inactives: top-dose activity change, negative = inhibition, actives largely listed as inhibitors | 1.2% of 300,000 active | AID 540256; calls by dose curve; tested in HEK293 cells; also: potency is read from the fitted curve at half-maximal effect; % is scaled to controls: 0 for no effect and ±100 for the full control effect; nearly all actives have a fitted effect of over 50% in size
# FMDV inh: blocks foot and mouth disease virus | FMDV antiviral cell-based qHTS | Potency, µM (highest dose often 57.9 µM), without a hit: top-dose activity change, negative = inhibition, actives largely listed as inhibitors | 1.2% of 410,000 active | AID 1159524; calls by dose curve; tested in HEK293T cells; also: read-out not given here; potency is read from the fitted curve at half-maximal effect; % is scaled to controls: 0 for no effect and ±100 for the full control effect; nearly all actives have a fitted effect of over 45% in size
# MARV entry inh: blocks Marburg virus binding to or entry into cells; Marburg virus pseudotyped entry inhibition, cell reporter; Potency, µM (top dose mostly 37.8 µM), for inactives: at the highest dose activity change, negative = inhibition, most hits filed as inhibitors; 1.8% of 300,000 active; AID 540276; calls by dose curve; tested in HEK293 cells; also: potency is read from the fitted curve at half-maximal effect; % is scaled to controls: 0 for no effect and ±100 for the full control effect
# HCMV antiviral: blocks human cytomegalovirus replication; HFF cells, HCMV-luciferase reporter, 72 h; stronger effect = lower value; activity change, negative = inhibition, % at 57.5 µM; 4.5% of 410,000 active; in the data active = activity change below about -60%; inconclusive = no clear call, values can overlap the other calls; inactive = above about -39%; also: % is scaled to controls: 0 for no effect and ±100 for the full control effect
#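 Human foreskin fibroblasts infected with luciferase-reporter HCMV at MOI 1 PFU/cell, compounds at two doses. Luciferase measured 72 h post infection; normalized to buffer-only basal and Salinomycin (10uM) controls.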
# HCV inhibitor: inhibitors of hepatitis C virus infection. Huh7.5.1 HCVcc-Cre infection, luciferase reporter, 44 h. Potency, µM (top dose mostly 41.8 µM), inactives show at the top dose activity change, negative = inhibition, most hits filed as inhibitors. 3.4% of 340,000 active. AID 651820; active = well fitted inhibition curve with a large enough effect; inconclusive = small, poorly fitted or top-dose-only effect, or another doubt; inactive = no such curve, though single readings can be large or run the other way; also: potency is read from the fitted curve at half-maximal effect; % is scaled to controls: 0 for no effect and ±100 for the full control effect
#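 Luciferase read-out (15 sec integration) after a 15 min room-temperature substrate step quantifies HCVcc-Cre infection. Cells, 1,000 per well, had compound added 4 h post-plating, then virus at ~0.5 moi, and were cultured 44 h.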
# SARS PLpro yeast: inhibitors of SARS-CoV papain-like protease in yeast; S. cerevisiae expressing SARS-CoV PLpro, growth rescue; Potency, µM (titrated, usually from 32.9 µM), without a hit: top-dose activity, positive = growth rescue, most hits filed as activators; 0.19% of 330,000 active; AID 485353; calls by dose curve; also: potency is read from the fitted curve at half-maximal effect; 0% is about no effect; nearly all actives have a fitted effect of over 55% in size
# Active calls of the source: *; ? = inconclusive; . = no result given; + = active, no number; ! = not active in a repeat; [ ] = another dose, or the depositor's remark. Most compounds without a hit are left out; they make up all but 8% or so of the library.
SMILES,Lassa entry inh,FMDV inh,MARV entry inh,HCMV antiviral,HCV inhibitor,SARS PLpro yeast
COc1cc(OC)nc(-n2ncc(Br)c(Br)c2=O)n1,1.26µM*,10µM*,1.64µM*,-104.8*,3.98µM*,-57.2%
CC1(C(=O)N2CCCCC2)CCN1C(=O)c1ccccc1CCc1ccccc1 (stereo unspecified),.,8.7%,.,-21.4,.,.
CCc1ccc(N(C(=O)c2csnn2)C(C(=O)NC2CCCC2)c2cccnc2)cc1 (stereo unspecified),?,-2.4%,?,?,19.5%,4.1%
Cc1c(NC(=O)c2nc3ccccc3nc2N2CCCCC2)cccc1[N+](=O)[O-],-11.8%[46.1 µM],50.4%,-4.1%[46.1 µM],-9.0,.,.
CCOC(=O)[C@@]1([C@@H](NC(=O)OC)c2cccc(C)c2)CCCC1=O,.,.,26.0%[14.2 µM],.,.,.
CC1CCN(C(=S)NC(=O)c2ccco2)CC1,?,-10.3%,5.2%[46.1 µM],-68.5*,14.0%,-5.7%
CCCN(CC(=O)Nc1ccccc1OC)C(=O)CSc1ccc(Br)cc1C,.,-22.3%,.,2.5,10µM*,-3.9%
O=C(CN1C(=O)COc2ccccc21)NCCCN1CCCC1,.,-15.5%,.,+,-9.5%,-6.6%
CC(C)c1ccc(N(C(=O)c2csnn2)C(C(=O)NC2CCCC2)c2cccnc2)cc1 (stereo unspecified),1.58µM*,1.2%,-9.0%[46.1 µM],-20.1,0.8%,-1.9%
COCCNc1oc(/C=C/c2ccc(F)cc2)nc1C#N,6.1%[46.1 µM],23.9%,?,-21.5,.,.
Cc1ccc(-c2nc3ccccc3c(=O)n2-c2cccc(C)n2)cc1,6.1%,5.5%,?,-84.9*,-10.3%,-1.6%
COc1ccc(NC(=O)COc2ccc(/C=C/c3cc[n+](C)cc3)cc2OC)cc1,-4.0%,13.5%,-4.2%[46.1 µM],-12.0,1.2%,-1.9%
OCCCc1nc2ccccc2n1CCc1ccccc1,0.3%,-2.7%,-1.8%,-20.4,13.9%,14.5%
CCOc1ccccc1NC(=O)c1ccc(CN2CCc3ccccc3C2)cc1,3.1%,-10.8%,2.5%,1.0,?,-6.1%
CC(=O)Nc1sc2c(c1C(c1ccc(Cl)cc1)N1CCOCC1)CCCC2 (stereo unspecified),?,?,?,-94.3*,1.5%,0.0%
COc1ccc(C2=Nc3ccccc3NC(=O)C2N(C(=O)c2ccnc3ccccc23)c2ccccc2)cc1 (stereo unspecified),.,-15.2%,.,-81.6*,.,.
CCN(CC)c1ccc(NC(=O)CCc2c(C)nc3ncnn3c2C)c(C)c1,0.0%[46.1 µM],0.0%,3.2%[46.1 µM],-2.7,.,.
NC(=O)c1cc(N2CC2)c([N+](=O)[O-])cc1[N+](=O)[O-],-15.0%,1.26µM*,?,-12.6,0.3%,.
COc1ccc(Nc2ncc3c(n2)CC(c2ccc(C)cc2)CC3=O)cc1 (stereo unspecified),0.231µM*,7.4%,?,1.9,-20.8%,2.4%
COc1ccc(N2CCN(C(=O)c3ccc(CS(=O)(=O)c4ccc(Br)cc4)o3)CC2)cc1,8.0%[46.1 µM],-13.9%,8.3%[46.1 µM],-83.8*!,15.4%,-0.6%
O=C(COc1ccc(Cl)cc1)NCC(c1cccs1)S(=O)(=O)c1ccc(F)cc1 (stereo unspecified),?,-26.9%,.,-12.2,.,.
CCCc1nc2ccccc2n1CCc1ccccc1,?,-6.0%,?,-73.6*,-15.9%[0.335 µM],17.8%
COc1ccc(C2=Nc3ccccc3NC(=O)C2N(C(=O)c2cnc(C)cn2)c2ccc(N3CCOCC3)cc2)cc1 (stereo unspecified),.,17.0%,.,22.7,.,.
CC(=O)c1cn(Cc2ccccc2F)c2ccccc12,.,?,.,-79.2*,?,2.7%
Cc1ccc(OCC(=O)N2CCN(Cc3ccc4c(c3)OCO4)CC2)cc1,?,?,-4.7%[46.1 µM],-14.6,-5.8%,0.1%
SMILES,Lassa entry inh,FMDV inh,MARV entry inh,HCMV antiviral,HCV inhibitor,SARS PLpro yeast
C=CCn1c(NCc2cc(Cl)ccc2O)nc2ccccc21,?,22.6%,?,56.9,?,-0.5%
COc1cc(-c2noc(CCCC(=O)Nc3ccc(C(N)=O)cc3)n2)cc(OC)c1OC,4.1%[46.1 µM],-10.6%,7.3%[46.1 µM],152.4,-4.8%,-0.4%
CCS(=O)(=O)Nc1cc2c3c(c1)CCC(=O)N3CCC2,.,-10.0%,.,53.2,-8.3%,6.7%
CCn1c(NN=O)nc2ccccc21,?,-11.7%,?,-103.3*,6.31µM*,0.4%
CCc1ccccc1N1CC(c2nc3ccccc3n2CCOc2ccc(Cl)c(C)c2)CC1=O (stereo unspecified),?,28.2µM*,?,-62.4*,.,.
CC(C)c1ccc(Nc2nc(N3CCOCC3)nc(N3CCOCC3)n2)cc1,.,?,.,2.5,.,.
Cc1ccc(NC(=O)/C(Cl)=C\c2ccccc2)cc1,4.47µM*,-5.5%,7.94µM*,-1.4,-4.7%,-30.9%
CN1/C(=C\C(=O)Nc2ccc(Cl)cc2)C(C)(C)c2ccccc21,-19.7%[46.1 µM],5.3%,?,?,-23.7%,-102.5%
COc1ccc(S(=O)(=O)NCC(c2ccco2)N2CCc3ccccc3C2)cc1 (stereo unspecified),8.4%,29.2%,-5.3%,-94.5*,19.5%,-2.2%
CN1/C(=C/C(=O)CSc2ccccc2C(=O)O)C(C)(C)c2ccccc21,.,0.0%,.,20.3,12.4%,7.6%
Cc1ccc(OCc2cc(=O)n3c4c(sc3n2)CCCC4)c(C)c1,24.8%[46.1 µM],-19.9%,13.9%[46.1 µM],-6.3,.,.
CCC(=O)NCc1nc2ccccc2n1Cc1ccccc1F,-9.0%,14.8%,2.5%,-99.4*,-4.7%,9.9%
COCCN1C(=O)c2[nH]nc(-c3c(C)cc(C)cc3O)c2C1c1cccc(O)c1 (stereo unspecified),?,-20.2%,?,43.2,.,.
Cc1cc(OCCCCCN2CCCC2)ccc1Cl,.,-13.4%,.,-14.8,10µM*,-0.7%
Cc1ccc(CNC(=O)CCCn2c(=O)c3ccccc3n(CC(=O)Nc3ccc(C)c(C)c3)c2=O)cc1,25.9%[46.1 µM],-16.7%,-0.2%[46.1 µM],-1.0,.,.
COc1ccc(C(=O)CN2CCN(CCN3C(=O)c4cccc5cccc(c45)C3=O)CC2)cc1,.,?,.,-22.3,10µM*,.
CCOC(=O)C1=C[C@@H](C(C)(C)C)N(S(=O)(=O)c2ccc(C)cc2)[C@H]1c1ccc(C)cc1,.,?,.,-76.4*,.,.
COC(=O)[C@@]12C[C@@H](CC(=O)NCc3cccc4ccccc34)C(=O)N(CCc3ccc(OC)c(OC)c3)C1=CCC(C)(C)C2,.,-12.8%,.,-16.1,.,.
Cc1cnc(SCc2ccccn2)nc1C1CCCN(C(=O)c2noc3c2CCCC3)C1 (stereo unspecified),.,20µM*,.,.,.,.
CCOc1ccc(CCNC(=O)c2cn(CC)c3ccc(S(=O)(=O)N4CCCCCC4)cc3c2=O)cc1OCC,-12.0%[46.1 µM],-5.4%,-17.1%[46.1 µM],-34.5,.,.
CC1CCCCN1C(=S)NC(=O)c1ccco1 (stereo unspecified),-1.1%,1.1%,8.8%,29.1,10.0%,11.0%
